Bioassay records from PubChem BioAssay.
This is a sample that favours compounds with a hit; in the whole collection about 3% have one here.
SENP6 inh: SENP6 protease inhibition; 330,000 tested, 1.8% active; Recombinant SENP6 catalytic domain, aminoluciferin luminescence; Q9GZR1; inhibition, % at 10 µM;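 active means inhibition above about 50% at the single tested dose, limit read from the data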;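 further: plate controls were DMSO wells with enzyme for no effect and DMSO wells lacking enzyme for full effect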
SENP7 block: inhibitors of human SENP7 protease. Q9BQF6. recombinant SENP7, Z-RLRGG-aminoluciferin luminescence, 40 min. inhibition, % at 5 µM. 330,000 tested, 1.5% active. AID 434973;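 active means inhibition above about 50% at the single test dose, limit read from the data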;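 further: plate controls were DMSO with enzyme for no effect and no enzyme buffer wells for full effect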
Target sequence (Q9BQF6 706-1050 limits assumed): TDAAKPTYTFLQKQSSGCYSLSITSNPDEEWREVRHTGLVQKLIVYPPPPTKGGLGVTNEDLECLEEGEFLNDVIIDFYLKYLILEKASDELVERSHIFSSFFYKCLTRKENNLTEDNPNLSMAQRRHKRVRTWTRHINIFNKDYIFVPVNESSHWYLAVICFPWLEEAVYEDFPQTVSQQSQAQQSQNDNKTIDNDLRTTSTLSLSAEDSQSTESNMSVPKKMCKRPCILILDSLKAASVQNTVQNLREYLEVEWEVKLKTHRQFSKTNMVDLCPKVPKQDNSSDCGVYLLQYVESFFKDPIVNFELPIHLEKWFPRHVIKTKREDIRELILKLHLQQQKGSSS
SENP8 block-1: blocks human SENP8 cleavage of Nedd8 substrate. Q96LD8. recombinant SENP8, Nedd8 substrate fluorescence. inhibition, % at 20 µM. 360,000 tested, 0.64% active. AID 602440; in the data active means inhibition mostly above about 40%, no sharp cut-off; inactive means mostly below about 27%
TRAIL sens C8: caspase-8 TRAIL sensitization. NB7+C8 cells + TRAIL, ATPlite viability luminescence. inhibition (viability loss, TRAIL sensitization), % at 10 µM. 360,000 tested, 1% active;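 active means compounds causing at least 50% loss of cell viability in the single-dose screen, relative to plate controls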
PPC-1+TRAIL kill: kills PPC-1 cancer cells in the presence of TRAIL; cell killing (% activity), % at 4 µM or 5 µM; 220,000 tested, 0.41% active; AID 1443; PPC-1 cells + TRAIL, ATPLite viability luminescence;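 active means cell killing above 50% in the first pass at 4 µM, then a duplicate retest at 5 µM averaging 50% or more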;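 further: plate controls were cells with TRAIL plus DMSO for no effect and medium-only wells lacking cells for full effect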
SENP8 block-2: SENP8 protease inhibition; Q96LD8; purified SENP8, Z-RLRGG-aminoluciferin cleavage, luminescence; inhibition, % at 10 µM; 330,000 tested, 1.2% active; in the data active means inhibition above about 50%
An asterisk follows results filed as active; x = no result shown.

SMILES | SENP6 inh | SENP7 block | SENP8 block-1 | TRAIL sens C8 | PPC-1+TRAIL kill | SENP8 block-2
Oc1ccc(/C=N/N2CCOCC2)c(O)c1O | 14 | -8 | 63* | 6 | 12 | -2
COc1ccc2nc(C)cc(Nc3ccc(N4CCN(C)CC4)cc3)c2c1 | 5 | 2 | 23 | 49* | x | 7
CC(C)c1ccccc1NC(=O)c1ccc2ncsc2c1 | -13 | 0 | 2 | -27 | x | -5
COc1ccc(NC(=O)c2cc3ccc(O)cc3o/c2=N\O)cc1 | 47 | 16 | 1 | 74* | x | 23
Cc1cnc(CNC(=O)c2csc([C@H]3C[C@H](O)[C@@H](CO)O3)n2)cn1 | x | x | 14 | -7 | x | x
O=C1c2ccccc2/C(=C\C#Cc2ccccn2)N1c1ccccc1 | -11 | -7 | 14 | 74* | x | -19
CC(C)(C)c1nc2ccc(NS(=O)(=O)c3ccc(F)c(F)c3F)cc2[nH]1 | -12 | -2 | 6 | 3 | x | 7
CCOc1ccccc1N=NC1C(=O)N(C(N)=S)N=C1C (stereo unspecified) | 15 | 8 | 33 | 18 | x | 11
COc1ccccc1CNS(=O)(=O)c1ccc(-n2cnnn2)c(OC)c1 | -24 | -4 | 9 | -9 | x | -1
OC[C@@H]1CN(Cc2cccnc2)C[C@H](n2cnc3c(N4CCCC4)ncnc32)O1 | x | x | 17 | 17 | x | x
CCOc1cccc(CN2CCC(Oc3ccc(C(=O)N4CCCC4)cc3)CC2)c1O | x | x | 21 | -13 | x | x
Cc1nc2c(-c3ccc(F)cc3)cnn2c(N)c1-c1ccc(F)cc1 | -14 | -4 | -311 | 53* | x | -22
CCC(=O)N(C1=C(NC(C)C)C(=O)c2ccccc2C1=O)C(C)C | 44 | 12 | 24 | 13 | 11 | 7
O=C(Cc1csc(NC(=O)Nc2ccc(Cl)cc2)n1)NCc1ccccn1 | 6 | -2 | 2 | 54* | x | -5
COc1ncnc2c1ncn2CCCN(C)CCc1ccccn1 | x | x | 2 | -2 | x | x
COc1cc(OC)c(C(=O)O/N=C(\N)c2ccccn2)cc1OC | 4 | -6 | 11 | 2 | x | 1
Cn1cc(S(=O)(=O)CC(=O)N2CCCc3ccccc32)c2ccccc21 | 2 | 2 | 13 | 65* | 37 | -1
CN1C[C@@H]2[C@@H]3C(=O)N(Cc4ccccc4)C(=O)[C@@H]3[C@](Cc3ccccc3)(C1=O)N2C(=O)c1ccc(C(C)(C)C)cc1 | x | x | -1 | 65* | x | x
CCOC(=O)C1=C(CC)Nc2ccccc2N=C1NC(=O)Nc1ccc(Cl)c(Cl)c1 | 8 | 9 | 24 | 56* | -8 | 1
CC(C)c1ccc(/C=C2\SC(=S)N(CCC(=O)N3CCCCC3CCO)C2=O)cc1 (stereo unspecified) | 12 | 6 | 31 | 60* | x | 38
Cc1cccc(N(Cc2ccccc2)C(=O)CCl)c1 | x | x | 4 | 96* | 7 | x
Cc1ccc(NC(=O)c2nsc(Cl)c2Cl)cc1 | 54* | 62* | 7 | 18 | 5 | 31
CCN1C(=O)[C@@H]2[C@@H]3CN(S(=O)(=O)c4ccc(C)cc4)[C@@H](c4ccccc4Cl)[C@@H]3C(=O)C[C@@H]2C1=O | x | x | 17 | -6 | x | x
CCCCCCCNC(=O)C1(CC2CC(c3ccc(Cl)cc3)=NO2)CCNCC1 (stereo unspecified) | 0 | -3 | 9 | 71* | x | -11
COc1ccc(CNC[C@@H](CCCCN(C)Cc2ccc(OC)cc2)N2C[C@H](c3ccccc3)N(CCc3ccc(Cl)c(Cl)c3)C(=O)C2=O)cc1 | -11 | 1 | 30 | 89* | 7 | -18
SMILES | SENP6 inh | SENP7 block | SENP8 block-1 | TRAIL sens C8 | PPC-1+TRAIL kill | SENP8 block-2
CC(C)[C@H](NC(=O)N1CCn2c1nc1ccccc12)C(=O)N1CCCCC1 | 1 | -18 | -1 | -9 | x | -15
Cc1cc(/C=N/NC(=O)c2cccc([N+](=O)[O-])c2)c(C)n1-c1ccc(Cl)cc1Cl | 0 | 4 | 52* | 6 | 26 | -2
O=C(Nc1cc(Cl)ccc1-n1cncn1)c1cccc(S(=O)(=O)N2CCOCC2)c1 | 4 | -2 | 6 | 9 | x | 8
COc1ccccc1NC(CC(=O)c1ccccc1)C(=O)OCC(=O)c1ccc(Br)cc1 (stereo unspecified) | 3 | -3 | 14 | 63* | 14 | -8
O=C(Cn1ncc(Cl)c(Cl)c1=O)NCC1CCCCC1 | x | x | 18 | 95* | 1 | x
COc1cccc(/C=C/C(=O)NNC(=O)c2ccco2)c1OC | 0 | 5 | -43 | 63* | x | -2
COc1cccc(CN2CC(C(=O)NCCN3CCOCC3)CCC2=O)c1 (stereo unspecified) | 9 | -7 | 10 | 4 | x | 1
O=C(O)C(c1ccccc1)N1C(=O)/C(=C/c2cccs2)SC1=S (stereo unspecified) | 0 | 2 | 23 | 4 | 16 | 0
